Test systems include T-47D breast; BT-549 breast; MDA-MB-435 melanoma; SW-620 colon; MCF7 breast; HCT-116 colon; HCC-2998 colon; KM12 colon.
Test in all cases: NCI-60 one-dose screen, 48 h (100 = growth as untreated, 0 = no growth, -100 = all killed)
What all share (details): 10 µM unless noted

About 83,000 compounds went through this panel and 20% of them were active in at least one assay; those are over-represented in the sample as a whole.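 48-hour exposure, single concentration, 96-well plates; percent growth endpoint where 0 means no net growth. Active: below 10.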 Values without a mark were called inactive. Activity calls are given as the source filed them.

As to `Cc1cc(Cl)c2ccc(N(C)C)cc2n1`, the growth is 90.7% with T-47D breast; 111% in the assay on BT-549 breast; 102% with MDA-MB-435 melanoma; 99.5% in the assay with SW-620 colon; 92.1% in the assay on MCF7 breast; 105% in the assay on HCT-116 colon. In addition, the growth was 101% in the assay on HCC-2998 colon and 104% in the assay on KM12 colon.

`COc1ccc2c(c1)CCCC21C(=O)Nc2c(Cl)cccc21` (stereo not given): the growth with T-47D breast was 87.6%; in the assay with BT-549 breast it was 91%; with MDA-MB-435 melanoma it was -11.8% (active); in the assay on SW-620 colon, 42.8%; in the assay on MCF7 breast, 81.8%; in the assay on HCT-116 colon it was 49.5%. Besides, the growth in the assay with HCC-2998 colon was 88.3%; in the assay with KM12 colon, 61.3%.

Regarding `COC(=O)C1(C)COP(=O)(NC23CC4CC(CC(C4)C2)C3)OC1` (stereo not given), the growth with T-47D breast is 111%; in the assay on BT-549 breast, 99.7%; in the assay with MDA-MB-435 melanoma, 105%; in the assay on SW-620 colon it was 100%; with MCF7 breast, 102%; with HCT-116 colon, 108%. For the same compound, the growth with KM12 colon was 102%.

With `Nc1c(C(=O)c2ccc(Br)cc2)sc2nc3c(cc12)CCCC3`, the growth with T-47D breast is 101%; in the assay on BT-549 breast, 89.4%; with MDA-MB-435 melanoma, 49.9%; in the assay with SW-620 colon, 105%; in the assay with MCF7 breast it was 88.4%; in the assay on HCT-116 colon it was 98.5%. The results for the growth in the assay with HCC-2998 colon and in the assay on KM12 colon were 99.6% and 75.4%, respectively.

Regarding `CC[C@H](Nc1nc(C)nc(N)c1C#N)c1nc2cccc(NCc3ccc(C(=O)NO)cc3)c2c(=O)n1-c1ccccc1`, the growth was 0.805% (active) in the assay on T-47D breast; 36.6% in the assay with BT-549 breast; 16.8% in the assay with MDA-MB-435 melanoma; -31.5% (active) in the assay with SW-620 colon; 5.42% (active) in the assay on MCF7 breast; 3.59% (active) in the assay on HCT-116 colon. For the same compound, the growth with HCC-2998 colon is 7.75% (active); in the assay with KM12 colon, 13.3%.

For the compound `COc1ccc(-c2nnc(SCC(=O)Nc3ccc(C(=O)/C=C/c4ccc(Cl)cc4)cc3)n2-c2ccccc2)cc1`, the growth in the assay with T-47D breast was 88%; with BT-549 breast it was 84.6%; with MDA-MB-435 melanoma, 105%; in the assay with SW-620 colon, 101%; with MCF7 breast, 95.3%; in the assay on HCT-116 colon, 76%. Further, the growth with HCC-2998 colon is 103%; with KM12 colon, 98.2%.

Turning to `C=C(C)C1CCC2(C(=O)O)CCC3(C)C(CCC4C5(C)CCC(O)C(C)(C)C5CCC43C)C12` (stereo not given), the growth was -1.03% (active) in the assay with T-47D breast; -57.5% (active) in the assay with BT-549 breast; 48.6% in the assay with MDA-MB-435 melanoma; 19.6% with SW-620 colon; 1.31% (active) in the assay on MCF7 breast; -88.5% (active) in the assay with HCT-116 colon. Moreover, the growth with KM12 colon is -26.6% (active).

In the case of `FC1(F)CCN(Cc2c[nH]c3cc(Cl)ccc23)C[C@H]1CCc1ccccc1`, the growth is 45.2% with T-47D breast; 56% with BT-549 breast; 59.3% in the assay with MDA-MB-435 melanoma; 38.8% in the assay with SW-620 colon; 41.2% in the assay with MCF7 breast; 22.8% with HCT-116 colon. For the same compound, the growth in the assay on HCC-2998 colon was 95.3%; with KM12 colon it was 60.8%.

Consider `[O-]/[N+](=C\c1ccccc1)CC1(O)CCCCC1`, for which the growth is 106% in the assay with T-47D breast; 111% in the assay with BT-549 breast; 100% with MDA-MB-435 melanoma; 94.2% in the assay on SW-620 colon; 92.7% in the assay with MCF7 breast; 117% in the assay on HCT-116 colon. The results for the growth in the assay on HCC-2998 colon and in the assay on KM12 colon were 115% and 100%, respectively.

For `CCOC(=O)c1ccc(NCCC(=O)O)cc1`, the growth in the assay on T-47D breast is 101%; in the assay with BT-549 breast it was 110%; with MDA-MB-435 melanoma, 116%; in the assay on SW-620 colon, 110%; in the assay with MCF7 breast it was 92.4%; in the assay with HCT-116 colon it was 111%. In addition, the growth in the assay with HCC-2998 colon is 103%; in the assay on KM12 colon it was 110%.

Regarding `CCc1ccc(Nc2cc(C)c3ccc(O)cc3n2)cc1`, the growth with T-47D breast is 55.3%; with BT-549 breast, 88.3%; in the assay on MDA-MB-435 melanoma, 28.5%; with SW-620 colon, 78.5%; in the assay with MCF7 breast, 63.9%; with HCT-116 colon, 56.8%. Also, the growth with HCC-2998 colon is -59.8% (active); with KM12 colon it was 53.9%.

Regarding `Cc1cc(C#Cc2ccccc2)ccc1-n1c(/C=C/c2ccc(F)cc2)nc2ccccc2c1=O`, the growth was 41% in the assay on T-47D breast; 90.4% in the assay on BT-549 breast; 66.9% in the assay with MDA-MB-435 melanoma; 47.8% in the assay on SW-620 colon; 38.8% with MCF7 breast; 46% in the assay on HCT-116 colon. The growth was 86.6% in the assay with HCC-2998 colon and 62.5% in the assay on KM12 colon.

On to `ClCc1cccc(CSc2ncnc3c2ncn3Cc2cccc(CCl)c2)c1`, for which the growth in the assay with T-47D breast was -64.7% (active); in the assay with BT-549 breast it was -69.6% (active); in the assay on MDA-MB-435 melanoma, 9.56% (active); in the assay with SW-620 colon, -45.6% (active); in the assay with MCF7 breast, 13.3%; in the assay with HCT-116 colon, -79.6% (active). Also, the growth is -71.7% (active) in the assay with HCC-2998 colon and 57.9% in the assay with KM12 colon.

`Cc1n(Cc2ccc3ccccc3n2)cc[n+]1Cc1ccc2ccccc2n1`: the growth with T-47D breast is 27.2%; with BT-549 breast, 72.8%; with MDA-MB-435 melanoma, 63%; with SW-620 colon, 90.4%; in the assay with MCF7 breast it was 61.5%; with HCT-116 colon, 83.3%. The growth was 62.8% in the assay on HCC-2998 colon and 50.6% in the assay with KM12 colon.

Values taken from PubChem BioAssay (NCI).
